Results filed as inconclusive are left out. Calls of active or inactive are those of the source. Rule for the calls, unless noted: active = hit-call score of the fitted dose curve at least 0.9, where 1 is the maximum; inactive = score below 0.9.

E-selectin (Homo sapiens), sequence (P16581 whole entry, looked up): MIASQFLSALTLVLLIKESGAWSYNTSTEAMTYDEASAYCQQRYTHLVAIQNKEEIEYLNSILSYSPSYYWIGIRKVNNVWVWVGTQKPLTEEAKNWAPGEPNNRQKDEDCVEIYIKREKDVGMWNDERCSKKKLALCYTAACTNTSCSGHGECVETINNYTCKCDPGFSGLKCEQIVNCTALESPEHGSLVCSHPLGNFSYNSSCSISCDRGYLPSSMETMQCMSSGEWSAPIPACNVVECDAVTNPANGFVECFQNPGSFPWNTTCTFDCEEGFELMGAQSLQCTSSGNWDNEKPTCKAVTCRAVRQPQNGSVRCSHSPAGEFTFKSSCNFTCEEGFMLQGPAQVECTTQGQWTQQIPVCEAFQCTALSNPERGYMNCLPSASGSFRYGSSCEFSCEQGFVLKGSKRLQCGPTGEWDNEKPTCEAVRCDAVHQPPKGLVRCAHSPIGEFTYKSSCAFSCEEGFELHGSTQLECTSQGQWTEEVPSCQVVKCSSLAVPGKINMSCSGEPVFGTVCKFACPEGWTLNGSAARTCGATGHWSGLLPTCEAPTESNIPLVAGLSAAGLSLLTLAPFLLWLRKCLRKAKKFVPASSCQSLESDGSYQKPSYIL

The target in the first test is human Thyroid Receptor alpha (THRa1), THRA (gene 7067) (UniProt P10827). In words: ATG_THRa1_TRANS: Attagene TRANS-FACTORIAL HepG2 Assay for human Thyroid Receptor alpha (THRa1) (AID 2283014; active = hit-call score of the fitted dose curve at least 0.9, where 1 is the maximum).
human Thyroid Receptor alpha (THRa1), THRA (gene 7067), sequence (P10827 whole entry, looked up): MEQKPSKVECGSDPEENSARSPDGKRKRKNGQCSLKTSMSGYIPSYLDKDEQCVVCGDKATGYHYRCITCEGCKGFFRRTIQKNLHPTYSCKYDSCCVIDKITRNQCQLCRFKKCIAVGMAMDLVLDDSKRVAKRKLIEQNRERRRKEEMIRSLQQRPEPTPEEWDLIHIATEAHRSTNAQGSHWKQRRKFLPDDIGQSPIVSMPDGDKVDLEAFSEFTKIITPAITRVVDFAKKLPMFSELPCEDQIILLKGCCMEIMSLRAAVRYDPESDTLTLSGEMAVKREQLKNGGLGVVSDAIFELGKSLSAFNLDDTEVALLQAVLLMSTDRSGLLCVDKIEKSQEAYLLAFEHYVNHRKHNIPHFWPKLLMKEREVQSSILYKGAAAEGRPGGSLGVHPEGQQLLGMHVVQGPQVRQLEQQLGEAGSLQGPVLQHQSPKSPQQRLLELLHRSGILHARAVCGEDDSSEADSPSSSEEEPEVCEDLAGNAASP
Conditions: not given
In short, it runs like this:
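Reporter transcript induction, read by capillary electrophoresis of 6-FAM-labelled RT-PCR products, reflects activity of a transfected THRa1-Gal4 fusion in HepG2 liver cells. Cells were dosed for 24 h; activity was fitted in the positive direction against DMSO.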
As for `CC1=C(C)S(=O)(=O)CCS1(=O)=O`, the outcome was inactive.

With `CC(C)(O)c1ccc(CNC(=O)c2cccnc2Oc2ccc(F)cc2)cc1`, the molecule was called inactive. On the same count and under the same terms, then `CC(C)COC(=O)CCCCC(=O)OCC(C)C`, with “inactive”. With `O=C1O[C@H]([C@H](O)CO)C(O)=C1O`, the outcome was inactive. On the same count and under the same terms, as for `O=C(O)c1cccnc1`, the entry is “inactive”. In general, AC50 refers to the concentration giving half of the maximal activity seen. With `CCCCc1nc2cccnc2n1Cc1ccc(-c2ccccc2-c2nnn[nH]2)cc1`, the AC50 was 21.4 µM (active). As for `COC(=O)[C@H]1[C@H]2C[C@@H]3c4[nH]c5cc(OC)ccc5c4CCN3C[C@H]2C[C@@H](OC(=O)c2cc(OC)c(OC)c(OC)c2)[C@@H]1OC`, the outcome was inactive. In the case of `CCCCCCC(CCCCCCCCCCC(=O)OCC(COC(C)=O)OC(C)=O)OC(C)=O` (stereo not given), the result was inactive.

On to `O=C1c2c(O)cccc2Cc2cccc(O)c21`, for which the result was inactive. For the molecule `CCCCOC(=O)CCCCC(=O)OCCCC`, the molecule was called inactive. Same read-out and setting: then `O=C(Oc1ccccc1)c1cccc(C(=O)Oc2ccccc2)c1`, with “inactive”.

Read-out in a further test: E-selectin (Homo sapiens) (UniProt P16581)
In words: BSK_3C_Eselectin: BioMAP Diversity Plus: 3C Assay for Eselectin Biomarker Activity (AID 2283015).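 For outcome: cell surface E-selectin protein quantified by ELISA 24 h after dosing.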 To be noted: primary human endothelial cells (HUVEC); actives raise or lower the signal. In short, it runs like this: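 ELISA read-out of E-selectin on endothelial monolayers after 24 h chemical treatment. Human umbilical vein primary cells served as the system, with DMSO defining baseline activity for bidirectional fitting.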
As for `CCCCC(CC)COP(=O)(OCC(CC)CCCC)OCC(CC)CCCC` (stereo not given), the outcome was inactive.

`CC(C)(O)c1ccc(CNC(=O)c2cccnc2Oc2ccc(F)cc2)cc1`: the result was inactive. For `COC(=O)CCC(=O)OC`, the outcome was inactive. On to `CC(C)COC(=O)CCCCC(=O)OCC(C)C`, for which the result was inactive.

For the molecule `O=C1O[C@H]([C@H](O)CO)C(O)=C1O`, the outcome was inactive. In the case of `C/C=C/c1ccc(OC)cc1`, the outcome was inactive.

In the case of `O=C(O)CN(CC(=O)O)CC(=O)O`, the result was inactive.

In the case of `O=NO`, the result was inactive. On the same count and under the same terms, as for `CCCC[C@H]1CN(CC2CCOCC2)C(=O)OC12CCN(C1(C)CCN(C(=O)c3c(C)ncnc3C)CC1)CC2`, the entry is “inactive”; as for `CCc1cc(C2=C(C(=O)O)N(c3ccccc3C(F)(F)F)S(=O)(=O)c3ccccc32)cc2c1OCO2`, “inactive”.

As to `Oc1ccc(O)cc1`, the AC50 was 13.8 µM (active).

In the case of `CN(C)CCCN(C)CCCN(C)C`, the outcome was inactive.

As to `O=C(O)c1cccnc1`, the outcome was inactive. For the molecule `CCCCCCCCCC[N+](C)(C)[O-]`, the outcome was inactive. With `CCCCCCCCCCCCCCOS(=O)(=O)O`, the result was inactive. For `COC(=O)[C@H]1[C@H]2C[C@@H]3c4[nH]c5cc(OC)ccc5c4CCN3C[C@H]2C[C@@H](OC(=O)c2cc(OC)c(OC)c(OC)c2)[C@@H]1OC`, the AC50 was 16.9 µM (active). With `COC(=O)CCCC(=O)OC`, the outcome was inactive. Still for that read-out and setting: then `O=C1c2c(O)cccc2Cc2cccc(O)c21`, with “inactive”. Same read-out and setting: then `O=C(Oc1ccccc1)c1cccc(C(=O)Oc2ccccc2)c1`, with “inactive”.

The record behind these values is PubChem BioAssay (EPA / NIEHS).
